# Only some compounds are listed: those with a hit (about 3.3% of all), similar ones and a draw of the others.
# rCAG binder = binders of r(CAG) RNA repeats, primary screen, biochemical, fluorescence; r(CAG) RNA repeat, TO-PRO-1 dye displacement fluorescence; inhibition, % at 3 µM; actives 1.3% (n = 370,000); AID 651821, 2012;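 active means inhibition above the plate cutoff, the mean of all test compounds on that plate plus 3 SD, cut at about 35% in these data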;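 further: 0% = DMSO alone and 100% = 100 µM mitoxantrone as full dye displacement; higher means more dye released from RNA so lower well fluorescence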
# PRMT1 inh = PRMT1 methyltransferase inhibitors, primary screen, biochemical, fluorescence polarization; actives 1.3% (n = 370,000); Protein arginine N-methyltransferase 1 (Homo sapiens), Q99873; AID 652257, 2013; recombinant PRMT1, activity-based probe fluorescence polarization; inhibition, % at 2.79 µM;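 active means inhibition above about 21% made by adding two undisclosed values, limit read from the data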
# TLR9-MyD88 block = inhibitors of TLR9-MyD88 association in cells, primary screen, cell-based, CHO, BLA complementation, fluorescence. CCF4 FRET ratio. actives 0.21% (n = 340,000). inhibition, % at 4.98 µM. AID 504734, 2011;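 active means inhibition above the mean over all tested compounds plus 3 SD, cut at about 21% in these data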;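 further: 0% = DMSO only wells and 100% = clavulanate BLA inhibitor control wells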
# ABHD5 PLIN5 PPI = ABHD5-PLIN5 interaction inhibitors, primary screen, cell lysate, split luciferase complementation, luminescence | Split G. princeps luciferase complementation, 4 h | inhibition, % at 4 µM | actives 0.78% (n = 360,000) | AID 602281, 2012;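 active means inhibition above the mean inhibition across every tested compound plus 3 SD, cut at about 22% in these data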;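 further: 0% = DMSO only wells and the 100% control is not disclosed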
# NOD2 RIPK2 PPI = NOD2-RIPK2 binding disruptors in cells, primary screen, fluorescence, CHO cells, BLA complementation. CCF4 ratio. actives 0.38% (n = 360,000). inhibition, % at 4.98 µM; in the data active means inhibition above about 21%;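 further: 0% = vehicle only and 100% = reference blocker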
# TLR4-MyD88 BLA = inhibitors of TLR4-MyD88 association in cells, primary screen, cell-based, HeLa CL3-4, BLA complementation, FRET ratio; inhibition, % at 8.4 µM; HeLa CL3-4 TLR4/MyD88 BLA complementation; actives 0.18% (n = 200,000); Toll-like receptor 4 (Homo sapiens) + Myeloid differentiation primary response protein …; in the data active means inhibition above about 25%;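 further: 0% = vehicle and 100% = reference inhibitor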
# PRMT1 confirm = PRMT1 methyltransferase inhibitors, confirmation, biochemical, fluorescence polarization, triplicate | shares compounds with PRMT1 inh | recombinant His-PRMT1, activity-based probe fluorescence polarization | inhibition, % at 2.79 µM | actives 42% (n = 3,300) | AID 687036, 2013;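 active means mean inhibition across replicates above the hit cutoff derived for the earlier primary screen, cut at about 22% in these data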
# An asterisk follows results filed as active; . = no result given.
SMILES,rCAG binder,PRMT1 inh,TLR9-MyD88 block,ABHD5 PLIN5 PPI,NOD2 RIPK2 PPI,TLR4-MyD88 BLA,PRMT1 confirm
COC(=O)c1ccccc1COc1cccn2c(N(C)C(=O)CCC3CCCC3)c(C)nc12,1,-1,.,0,9,.,.
Fc1ccc(CSc2nnc3ccccn23)c(Cl)c1,-2,46*,2,17,-9,8,-2
c1ccc2c(c1)[nH]c1nc(SCCN3CCOCC3)nnc12,2,30*,2,-2,-8,11,3
COc1ccc2c(c1)CSC(c1ccccc1)C2=O (stereo not given),12,53*,0,-13,-1,.,30*
Cc1ccc(S(=O)(=O)N2CCSC2c2ccco2)cc1 (stereo not given),8,31*,8,-8,6,4,8
COC(=O)C[C@H]1C[C@H]2c3cc(NS(=O)(=O)c4ccc(OC)cc4)ccc3O[C@H]2[C@H](CO)O1,3,1,6,-1,4,.,.
COc1ccc(NS(=O)(=O)c2ccc(C)cc2)c([N+](=O)[O-])c1,6,-3,1,-12,-11,.,.
COc1cc(C2C3=C(COC3=O)OC(C)(C)Oc3cc4c(cc32)OCO4)cc(OC)c1OC (stereo not given),2,0,1,-10,-3,.,.
O=C(Nc1ccccn1)C(=O)Nc1ccccn1,-2,0,2,-3,-3,.,.
Oc1cc2c(cc1O)[C@H]1c3ccc(O)c(O)c3OC[C@@]1(O)C2,2,43*,4,10,9,.,38*
COc1cccc(Nc2nc3ccccc3nc2NS(=O)(=O)c2ccc(NC(C)=O)cc2)c1,.,.,-9,-2,-3,.,.
COCCN=c1scc(-c2ccccc2)n1/N=C/c1c[nH]c2ccccc12,11,2,-4,0,-2,-1,.
O=C1CC(c2ccccc2)c2ccccc21 (stereo not given),1,-1,-11,-2,-11,-2,.
CCCc1nc2c(sc3nc4c(cc32)COC(C)(C)C4)c(=O)n1Cc1ccco1,7,30*,2,17,-8,-7,9
COC(=O)[C@@H]1OC(=O)[C@H]2O[C@@]23[C@@]1(C)CC[C@@H]1[C@@]2(C)C=CC(=O)OC(C)(C)[C@@H]2CC(=O)[C@]13C,-4,-1,3,2,-13,.,.
Cc1ccc(C)c(NC(=O)CSc2nc(C)cc(=O)[nH]2)c1,3,-5,.,.,.,.,.
Cc1ccc(CSc2ccc(-c3ccco3)nn2)cc1,10,33*,-12,-1,-7,-6,7
CC(C)(CCC(=S)N1CCOCC1)C1CCCCC1,-5,37*,5,2,-15,.,6
Cc1ccc(OCCC(=O)OCC(=O)Nc2ccc3c(c2)OCCO3)cc1,-5,32*,-1,2,-6,.,9
C[n+]1c2cc(N)ccc2cc2ccc(N)cc21,-75,147*,14,-22,18,.,142*
COCCN(C(=O)c1cc(-c2ccco2)nc2ccccc12)c1c(N)n(Cc2ccccc2)c(=O)[nH]c1=O,13,83*,8,6,-3,.,9
COc1cccc(CN(C)C(=O)C(Cc2ccccc2)NC(=O)c2ccccc2)c1OC (stereo not given),-11,-3,-5,-1,3,.,.
Cc1cc(C)c2cc(CN(Cc3ccco3)C(=S)NCC3CCCO3)c(=O)[nH]c2c1 (stereo not given),2,11,-5,7,0,-1,.
CC(C)(C)C(=O)/C=C/Nc1ccccc1O,4,26*,11,-1,5,2,8
CN(C1(C)CCS(=O)(=O)C1)S(=O)(=O)c1ccc2ccccc2c1 (stereo not given),-5,-1,5,3,-20,.,.
CN(NC(=O)/C=C/C(=O)O)c1ncc(C(F)(F)F)cc1Cl,2,35*,2,-4,-3,-9,6
CC(OC(=O)Cc1c[nH]c2ccccc12)C(=O)Nc1ccccc1F (stereo not given),-1,4,1,12,-4,.,.

# Screens: PubChem, The Scripps Research Institute Molecular Screening Center
